This is part of a sample that, as a whole, favours compounds with a hit. Of some 79,000 tested, about 15% had one in any assay. Active and inactive are the calls of the source. No stated cut-off is given here; in the data, active means growth inhibition above about 70%; inactive means the rest.
Tests used:
[1] = NCI Yeast Anticancer Drug Screen. Data for the rad50 strain (AID 155);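 further: 0% = growth of vehicle-only cultures of the same strain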; conditions: S. cerevisiae rad50 strain growth inhibition; at 50.0 µM; active compounds read high
Method in brief: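 Compounds were tested on a yeast strain with an engineered DNA damage repair alteration; the reported value is growth inhibition normalised to vehicle treatment.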

[2] = NCI Yeast Anticancer Drug Screen. Data for the mec2-1 strain (AID 157); conditions: S. cerevisiae mec2-1 strain, at 50.0 µM, active compounds read high
Method in brief: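 Cells of the genetically defined mec2-1 yeast strain are incubated with test compound. Inhibition of growth is calculated against vehicle-treated controls.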

[3] = NCI Yeast Anticancer Drug Screen. Data for the sgs1 mgt1 strain (AID 161);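 further: 0% = growth of cultures given vehicle only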; conditions: S. cerevisiae sgs1 mgt1 strain, at 50.0 µM, active compounds read high
Method in brief: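 Mutant yeast exposed to compound; growth scored against vehicle-only wells.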

[4] = NCI Yeast Anticancer Drug Screen. Data for the bub3 strain (AID 167); conditions: S. cerevisiae bub3 mutant strain, at 50.0 µM, active compounds read high
Method in brief: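 Growth of a checkpoint-deficient yeast mutant is measured after compound exposure. Values represent inhibition relative to vehicle.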

[5] = NCI Yeast Anticancer Drug Screen. Data for the mlh1 rad18 strain (AID 175); conditions: S. cerevisiae mlh1 rad18 strain growth inhibition; at 50.0 µM; active compounds read high
Method in brief: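 Compound-treated yeast growth, normalised to vehicle controls. Strain bears defined DNA repair mutations.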

Measured: growth inhibition

CC(=O)C(C(C)=O)c1ccccc1
inactive: [1] -5.15% | [2] 2.7% | [3] 3.05% | [4] 4.05% | [5] -5.75%

CCOC(=O)C(=Cc1c[nH]c2ccc(Br)cc12)C(=O)OCC
inactive: [1] -17.5% | [2] -22.9% | [5] -5.15%

O=C(O)/C=C\C(=O)Nc1ccccc1NC(=O)/C=C/C(=O)O
inactive: [1] 3.45% | [2] -26.1% | [5] -16.2%

CC[n+]1c(C)n(Cc2ccc(C(=O)O)cc2)c2cc(F)ccc21
inactive: [1] -10.8% | [2] -14.7% | [5] 27.9%

CCCCCCC(C/C=C\CCCCCCCC(=O)OC)OC(C)=O (stereo not drawn)
inactive: [1] -10.2% | [2] -16.7% | [5] -4.5%

CCCCCCCCCC(=O)CC(=O)c1c(O)cc(O)cc1O
active: [1] 87.8% | [2] 91.3% | [5] 91.7%
inactive: [3] 12.2% | [4] 31.8%

CCO/C=N\C1=C(C#N)SC2=N/C(=C\c3ccc(OC)cc3)C(=O)N21
inactive: [1] -7.4% | [2] -25.1% | [3] 7.35% | [5] -57.8%

O=C(/C=C(\[O-])c1ccccc1)CCCCCCC(=O)/C=C(\[O-])c1ccccc1.O=C(/C=C(\[O-])c1ccccc1)CCCCCCC(=O)/C=C(\[O-])c1ccccc1.O=C(/C=C(\[O-])c1ccccc1)CCCCCCC(=O)/C=C(\[O-])c1ccccc1.[Nd+3].[Nd+3]
inactive: [1] 26.4% | [2] 22.5% | [3] 30.1% | [4] 31.2% | [5] 22.1%

Clc1ccc(C2C3COc4ccccc4C3=NN2c2ccccc2)cc1 (stereo not drawn)
inactive: [1] -26.1% | [2] -29.9% | [3] -14.8% | [4] -29.5% | [5] -13.3%

C/C(=C\COc1cc(O)c2c(c1)C(=O)c1cc(C)cc(O)c1C2=O)CCC1OC1(C)C (stereo not drawn)
inactive: [1] 16.7% | [2] -22.9% | [3] 4.55% | [4] -12.4% | [5] -53.7%

CC(=O)[CH-]C(=O)c1ccccc1.CC(=O)[CH-]C(=O)c1ccccc1.O=S(=O)([O-])c1cc([O-])c2c([O-])cc(S(=O)(=O)[O-])cc2c1.[Na+].[Zr+4]
inactive: [1] 21.3% | [2] -7.6% | [3] 25.6% | [4] 37.9% | [5] 10.8%

CO/C(N)=C(\C#N)N=Cc1ccc2ccccc2c1
inactive: [1] 30.9% | [2] 14.3% | [3] 13.6% | [5] 40.5%

S=C(S)NC1CCCCCCCCCCC1
inactive: [1] 45.8% | [2] 23.8% | [5] 39%

CN1C2CCC1CC(OC(=O)C(O)c1ccccc1)C2 (stereo not drawn)
inactive: [1] 9.3% | [2] -3.75% | [3] -27.9% | [5] 7.45%

Cc1ccc(OCC2OC(n3cnc4nc(Cl)nc(Cl)c43)CC2Oc2ccc(C)cc2)cc1 (stereo not drawn)
inactive: [1] 36% | [2] 12.4% | [3] 50.5% | [4] 57.6% | [5] 15.2%

N#CC1(C#N)C2CCCCC23OC(=N)C1(C#N)C(c1ccco1)O3 (stereo not drawn)
inactive: [1] 15.8% | [2] 19.7% | [3] -29.2% | [4] -41.5% | [5] -25.4%

CCCCCCCCCCCCCCCc1cc(=S)n(C)c2ccc(C)cc12
inactive: [1] 25.1% | [2] -13.5% | [5] 16.1%

COC(=O)C(C(=O)C(=O)NC1Nc2ccc(C)cc2S1)c1nc2ccc(Cl)cc2[nH]c1=O (stereo not drawn)
inactive: [1] 18.2% | [2] -12.3% | [3] 11.5% | [4] 13.2% | [5] 28.9%

COC(=O)C(=O)C(C(=O)C(=O)Nc1ccccc1OC)c1nc2ccc([N+](=O)[O-])cc2[nH]c1=O (stereo not drawn)
inactive: [1] 16.4% | [2] 19.4% | [3] 10.9% | [5] 21.6%

Cc1cccc(C)c1NC(=S)N(C)C
inactive: [1] -8.8% | [2] -7.3% | [5] 4.65%

CC(=O)NCc1cc(CNC(C)=O)c(C)cc1C
inactive: [1] -17.5% | [2] -13.7% | [5] -23.6%

COc1cc(OC)cc(C(=O)Cl)c1
inactive: [1] -24.4% | [2] -40% | [5] -16.1%
